Experimental findings from PubChem BioAssay AID1117361 (Southern Research Institute, 2015) are described below.

Screen size: about 3,600 compounds; about 900 (25%) were called active. No rule for the calls is given here. The list is a sample of the results. Measured potencies and affinities stand elsewhere.

For this test, the target named is Protein Tat (Human immunodeficiency virus type 1 group M subtype B (isolate HXB2)) (UniProt P04608). Nature of the test: HIV-1 Tat–TAR interaction blockers – biochemical, fluorescence polarization, FAM-labeled TAR RNA, counter-screen for Vif-APOBEC3G degradation inhibitor project, dose response (AID 1117361). To be noted: Tat-TAR RNA binding; series mostly up to 100 µM; inhibition: at the top concentration. For orientation: Polarisation of emitted light reports the rotation of a fluorescent probe.
Usually inhibition stands for the percentage by which the read-out fell short of the control. As to `CCn1c(-c2csc(-c3ccc(Cl)cc3)n2)n[nH]c1=S`, the “inhibition” value was 0.68% (inactive).
On to `COc1ccc(N2CCC(CNS(=O)(=O)c3cccc(C(F)(F)F)c3)C2)cc1` (stereo not drawn), for which the call was inactive.
On the same count and under the same terms, under `COc1ccc(NC(=O)CN2CCN(c3ccc(F)cc3)CC2)cc1Cl` stands “inactive”; under `COc1ccc(-c2nc(C#N)c(NCc3ccccc3Cl)o2)cc1OC`, “inactive”.
`O=C(c1cccc(C(F)(F)F)c1)C1CCCN(C(=O)CCCN2CCCC2=O)C1` (stereo not drawn): the “inhibition” value was 0.82% (inactive).
The same measure, in the same setting: as for `CCc1nnc(NC(=O)c2ccc(-c3ccccc3Cl)o2)s1`, the figure is 3.38% (inactive).
On to `CCOC(=O)C1CC(CN2C(=O)c3ccccc3C2=O)OC1=O` (stereo not drawn), for which the molecule was called inactive.
With `CCOC(=O)c1c(C)nn(Cc2cccc(Cl)c2)c1N`, the “inhibition” value was 1% (inactive).
Still for that read-out and setting: as for `Nc1ncnc2c1cnn2C1CCCCC1`, the figure is 6.6% (inactive); as for `COc1ccccc1N1CCN(CCc2n[nH]c(=S)n2-c2ccccc2)CC1`, 2.03% (inactive); as for `S=c1[nH]nc(COc2ccc(Cl)cc2)n1Cc1ccccc1`, 14.8% (inactive).
Same read-out and setting: under `O=C1N(Cc2cccnc2)C[C@@H]2C[C@@H](c3ccc4nsnc4c3)N3CCC[C@@]123` stands 5.77% (inactive); under `COc1cccc(C(=O)N2CCN(Cc3nc(CC4CC4)no3)CC2)c1`, 1.65% (inactive).
On to `COc1ccc(N=CC2=C(O)CCCC2=O)cc1`, for which the “inhibition” value was 3.38% (inactive).
On the same count and under the same terms, under `O=C1CCCC(O)=C1C=Nc1ccc(O)cc1` stands 21.1% (inactive).
In the case of `CC1CN(C(=O)COC(=O)Cc2ccc(Cl)cc2)CC(C)O1` (stereo not drawn), the molecule was classed as inactive.
For `CCCCn1c(C)nc2c(=O)n(C)c(=O)[nH]c21`, the “inhibition” value was 4.05% (inactive).
For the molecule `CCN(CC)CCN1C(=O)C(=O)/C(=C(/O)c2ccc(C)cc2)C1c1ccncc1` (stereo not drawn), the molecule was called inactive.
Same read-out and setting: as for `CC(OC(=O)/C=C/c1ccco1)C(=O)NC1CCCCC1` (stereo not drawn), the entry is “inactive”.
As for `CCCc1nc2ccccc2c(C(=O)OCC(=O)N2CCc3ccccc32)c1CC`, the “inhibition” value was 4.09% (inactive).
As for `CN(C1CCCCC1)S(=O)(=O)c1cccc(C(=O)OCC(=O)NC2CCCc3ccccc32)c1` (stereo not drawn), the molecule was classed as inactive.
For `Cc1nc2ccc(NC(=O)c3cc(S(=O)(=O)N4CCOCC4)ccc3C)cc2s1`, the molecule was called inactive.
In the case of `COc1ccc(OCCOC(=O)c2cccc(-n3cnnn3)c2)cc1`, the “inhibition” value was 8.78% (inactive).
As to `COc1ccc(C(C)(C)C)cc1NC(=O)C1C2C=CC(C2)C1C(=O)O` (stereo not drawn), the call was inactive.
For `O=C(Nc1nc(-c2ccco2)c(-c2ccco2)s1)c1ccc(F)cc1F`, the “inhibition” value is 26.4% (inactive).
For `CC1CCc2nc(NC(=O)c3ccco3)sc2C1` (stereo not drawn), the “inhibition” value was 0.68% (inactive).
`c1coc(-c2nc3nc4ccccc4n3nc2-c2ccco2)c1`: the “inhibition” value is 3.67% (inactive).
Same read-out and setting: as for `Cc1nc2nc(-c3ccco3)nn2c(C)c1Cl`, the figure is 5.68% (inactive); as for `Cc1cc(-c2ccco2)n(-c2ccccc2)n1`, 19.1% (inactive).
With `O=C1CN(C(=O)COC(=O)c2oc3ccccc3c2COc2ccccc2)c2ccccc2N1`, the “inhibition” value is 2.7% (inactive).
For the molecule `Cc1cc(C(=O)Nc2c(C)cccc2C)n(-c2ccccc2)n1`, the outcome was inactive.
Still for that read-out and setting: under `Cc1ccc(NC(=O)CSc2nnc([C@H](C)NC(=O)OC(C)(C)C)o2)c(C)c1` stands “inactive”.
With `Cn1c2ccccc2c2c(C(=O)O)cn(C3CCCC3)c(=O)c21`, the “inhibition” value was 10.1% (inactive).
The same measure, in the same setting: as for `CCC(=O)N1CCc2cc(S(=O)(=O)NCCC(=O)NC3CCCc4ccccc43)ccc21` (stereo not drawn), the figure is 12.2% (inactive); as for `COc1ccc(N(C(=O)c2ccco2)S(=O)(=O)c2cc(Cl)c(Cl)cc2Cl)cc1`, 2.7% (inactive).
For `O=C(O)CCC(=O)NNC(=O)CCC(=O)NCc1ccccc1`, the molecule was classed as inactive.
The same measure, in the same setting: under `CC(c1ccccc1)N(C)CC(=O)NC(=O)NCCC1=CCCCC1` (stereo not drawn) stands “inactive”.
With `O=C(NCc1cccs1)c1ccc2c(c1)ncn2C1CCCC1`, the “inhibition” value was 2.05% (inactive).
Consider `Cc1cccc2c1N(CCCOc1ccc(C(C)(C)C)cc1)C(=O)C2=O`, for which the molecule was called inactive.
As for `CCOC(=O)c1cc2sc(C)cc2n1CC(=O)N1CCN(C(=O)c2ccco2)CC1`, the “inhibition” value was 7.43% (inactive).
Still for that read-out and setting: under `O=C(CSc1nc2cc(Cl)ccc2s1)N1CCN(C(=O)c2ccco2)CC1` stands 8.78% (inactive); under `COc1ccccc1CN(C)C(=O)CN1CCN(C(=O)c2cccs2)CC1`, 3.3% (inactive).
Still for that read-out and setting: under `Cc1nn(-c2ccccc2)c(C)c1/C=N/NC(=O)c1cc(-c2ccccc2)n[nH]1` stands 4.09% (inactive); under `COc1ccccc1NS(=O)(=O)c1cccc2cccnc12`, 4.05% (inactive).
Still for that read-out and setting: as for `Cn1c(=O)cc(NCc2ccccc2)[nH]c1=O`, the figure is 4.05% (inactive); as for `O=C(NCC1CCCO1)C1CCCN(Cc2cnn(-c3ccccc3)c2-n2cccc2)C1` (stereo not drawn), 5.41% (inactive).
On to `Cc1ccc2[nH]c(=O)c(CN(Cc3ccco3)C(=O)c3ccncc3)cc2c1`, for which the molecule was called inactive.
In the case of `COc1ccc2nc3oc(C(=O)N4CCCCC4)cc3cc2c1`, the “inhibition” value is 1.36% (inactive).
Same read-out and setting: as for `Cc1ccc(NC(=O)COc2ccccc2C(=O)Nc2ccccc2)cc1Cl`, the figure is 7.5% (inactive); as for `COc1cc(NC(=O)Cc2ccccc2)cc(OC)c1`, 4.77% (inactive); as for `O=C(CCCCCCC(=O)NCc1ccccc1)NCc1ccccc1`, 8.35% (inactive).
In the case of `CC(C)Cn1c2c(c(O)c(C(=O)Nc3nccs3)c1=O)CCCC2`, the outcome was inactive.
On to `COc1ccc(-c2[nH]c3ccccc3c2SCCN)cc1`, for which the molecule was called inactive.
As for `Cc1nnc(N2CCc3ccccc3C2)[nH]c1=O`, the “inhibition” value was 8.87% (inactive).
For the molecule `COc1cccc(CC(=O)Nc2nccs2)c1`, the “inhibition” value is 0.68% (inactive).
Take `CCS(=O)(=O)N1CCC(C(=O)NCc2cccc(OC)c2)CC1`: the molecule was called inactive.
In the case of `O=C(Cn1cnc2ccccc2c1=O)c1cccs1`, the “inhibition” value is 4.09% (inactive).
On to `CN(C)c1nc(N)nc(CSc2ncc(Cl)cc2Cl)n1`, for which the molecule was called inactive.
The same measure, in the same setting: as for `Cc1ccccc1CCNC(=O)c1ccc(Cl)c(S(=O)(=O)N2CC(C)OC(C)C2)c1` (stereo not drawn), the entry is “inactive”.
Take `COc1ccccc1-n1cnc2cc(NCc3cccs3)ccc21`: the “inhibition” value was 2.7% (inactive).
Same read-out and setting: under `COc1ccc(S(=O)(=O)N2CCCCCC2)cc1C(=O)OCC(=O)NC(N)=O` stands 1.35% (inactive).
Consider `Cn1c(NC(=O)c2cccs2)cc(=O)n(C)c1=O`, for which the molecule was called inactive.
With `CSc1nc2ccc3nc(NC(=O)c4cccs4)sc3c2s1`, the “inhibition” value was 15.5% (inactive).
Still for that read-out and setting: under `CCCCCCn1c(SCC(=O)c2c(N)n(C)c(=O)n(C)c2=O)nc2ccccc21` stands 4.05% (inactive).
Consider `COc1cccc(C(=O)CSc2nc3ccccc3n2CC(=O)N2CCOCC2)c1`, for which the molecule was called inactive.
For `CN(CC(=O)NCCc1ccccc1)S(=O)(=O)c1cccs1`, the “inhibition” value is 6.76% (inactive).
Still for that read-out and setting: as for `O=C1CCCC2=C1C(c1ccco1)Nc1ccc3ccccc3c12` (stereo not drawn), the figure is 1.67% (inactive); as for `COc1ccc(Br)cc1C1CC(=O)N2CN(Cc3ccccc3)CSC2=C1C#N` (stereo not drawn), 16.2% (inactive); as for `COc1ccc(C2CC(=O)N3CN(c4ccc(C)c(Cl)c4)CSC3=C2C#N)cc1` (stereo not drawn), 22.3% (inactive).
On the same count and under the same terms, under `CCOC(=O)CCN(Cc1sccc1C)S(=O)(=O)c1ccc(F)cc1` stands 10.8% (inactive).
Take `Cc1ccnc(NC(=O)c2ccc(Cl)c(S(=O)(=O)N3CCCC3)c2)c1`: the result was inactive.
Still for that read-out and setting: under `COc1ccc(NC(=O)Cn2c(=O)sc3ccccc32)cc1` stands “inactive”.
Regarding `COc1ccc(Cc2nnc(NC(=O)CSc3ccccc3)s2)cc1`, the result was inactive.
Regarding `C[C@@H]1CCCCO[C@H](CN(C)C(=O)c2ccccc2)[C@@H](C)CN([C@H](C)CO)C(=O)c2cc(NC(=O)NC3CCCCC3)ccc2O1`, the “inhibition” value was 3.01% (inactive).
Still for that read-out and setting: as for `CCOc1ccc(-n2c(=O)c3c(C)c(C)sc3n(CC(=O)NCc3ccco3)c2=O)cc1`, the figure is 8.87% (inactive).
Regarding `Cc1cccc(NC(=O)Cn2c(=O)n(Cc3ccco3)c(=N)c3c4c(sc32)COC(C)(C)C4)c1`, the molecule was classed as inactive.
Still for that read-out and setting: as for `CCOC(=O)c1cc([N+](=O)[O-])cc([N+](=O)[O-])c1Sc1ncnc2nc[nH]c12`, the entry is “inactive”.
As for `CCCCn1c(N)c(N(CCC(C)C)C(=O)C2=NN(c3cc(C)ccc3C)C(=O)CC2)c(=O)[nH]c1=O`, the “inhibition” value was 2.34% (inactive).
Regarding `CC(=O)N(C1=C(Cl)C(=O)c2ccccc2C1=O)c1ccc(C(=O)O)cc1`, the result was inactive.
For the molecule `CCC(C(=O)OCC(=O)Nc1ccc(SC(F)F)cc1)c1ccccc1` (stereo not drawn), the “inhibition” value is 15.7% (inactive).
For the molecule `Cc1ccc(C(c2nnnn2CC2CCCO2)N2CCN(C)CC2)cc1` (stereo not drawn), the call was inactive.
Take `CC(C)CC(c1nnnn1C1CCCCC1)N1CCN(c2ncccn2)CC1` (stereo not drawn): the “inhibition” value is 2.05% (inactive).
On the same count and under the same terms, under `CCC(=O)Nc1cc(C(=O)OCC(=O)c2ccccc2Cl)ccc1C` stands 2.03% (inactive); under `O=C(NCc1ccc(Cl)cc1)c1ccccc1Oc1ccccc1`, 3.38% (inactive).
`COC(Cc1nnc(SC)n1-c1ccc(Cl)cc1)OC`: the outcome was inactive.
As for `CCOC(=O)CSc1nc2c(sc(=S)n2-c2ccccc2OC)c(=O)n1Cc1ccco1`, the “inhibition” value is 21.8% (inactive).
Still for that read-out and setting: under `O=C(O)c1ccc(-n2c(-c3cc(-c4ccco4)[nH]n3)n[nH]c2=S)cc1` stands 8.78% (inactive).
In the case of `CCCn1c(Sc2nc3c(c(=O)[nH]c(=O)n3C)n2CCC)nc2c1c(=O)[nH]c(=O)n2C`, the molecule was called inactive.
As for `CCC(C)n1cnc2c(c1=O)c1nc3ccccc3nc1n2-c1ccc2c(c1)OCCO2` (stereo not drawn), the “inhibition” value was 4.05% (inactive).
For the molecule `CCCn1nnnc1-c1cccc(Cl)c1`, the “inhibition” value is 2.03% (inactive).
In the case of `COc1ccc(C(=O)CSc2nnc3n2CCCN3C(=O)Nc2ccccc2)cc1`, the outcome was inactive.
As for `CN(C)c1nc(N)nc(CSc2nc3c(c(=O)n(C)c(=O)n3C)n2Cc2ccccc2F)n1`, the “inhibition” value is 23.1% (inactive).
Turning to `CC(=O)Nc1ccc(OCC(O)CNC2CCCC2)cc1` (stereo not drawn), the result was inactive.
As for `CC(=O)c1ccc(N2C(=NC(=O)C3CCCO3)SC3CS(=O)(=O)CC32)cc1` (stereo not drawn), the “inhibition” value is 3.01% (inactive).
For `O=C(c1cccnc1NCc1ccc(F)cc1)N1CCOCC1`, the “inhibition” value was 4.05% (inactive).
Turning to `O=C(c1cc2ccccc2oc1=O)N1CCN(c2ccc(N3CCOCC3)nn2)CC1`, the outcome was inactive.
Regarding `COc1ccccc1C1NC(c2ccccc2OC)C(C)C(=O)C1C` (stereo not drawn), the “inhibition” value was 8.11% (inactive).
Same read-out and setting: as for `CCOc1ccc(C2NC(=O)C(C#N)=C(S)N2c2ccc(OC)cc2)cc1OC` (stereo not drawn), the figure is 2.73% (inactive).
Consider `CC1(CCc2ccc3c(c2)OCO3)NC(=O)c2ccccc2N1` (stereo not drawn), for which the molecule was called inactive.
Same read-out and setting: as for `O=C(COc1ccccc1C(=O)O)Nc1ccc(SC(F)F)cc1`, the entry is “inactive”.
Take `CCOC(=O)c1c(NC(=O)c2cccs2)sc(C)c1C`: the “inhibition” value was 10.7% [at 50 µM] (inactive).
On the same count and under the same terms, as for `CCCc1cc(=O)[nH]c(SCC(=O)Nc2cc3c(cc2C(C)=O)OCO3)n1`, the figure is 2.05% (inactive).
`Cc1cc(NC(=O)CCC(=O)N(CCC(C)C)C(C(=O)NC2CCCC2)c2cccnc2)no1` (stereo not drawn): the molecule was called inactive.
For the molecule `COc1ccc2c3c(c(=O)oc2c1OCC(=O)C(C)(C)C)CCCC3`, the result was inactive.
On to `Cc1cc(C)c2nc(N3CCCN(C(=O)c4cnccn4)CC3)c(C#N)cc2c1`, for which the “inhibition” value was 26.6% (inactive).
Consider `NS(=O)(=O)c1cccc(NS(=O)(=O)c2ccc(/C=C/C(=O)OCC(=O)c3ccccc3)cc2)c1`, for which the result was inactive.
For `Cc1ccc(-n2nnnc2SCc2ccccn2)cc1C`, the “inhibition” value is 4.73% (inactive).
Same read-out and setting: as for `Cc1cc(SCC2=NNC(=O)C2)c(Cl)cc1Cl`, the figure is 2.47% (inactive).
